This note sets out measurements from PubChem BioAssay (NCI).

Molecules are shown by their SMILES. The panel holds about 83,000 compounds, 20% with a hit somewhere; the sample as a whole holds those more often.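 48-hour exposure, single concentration, 96-well plates; percent growth endpoint where 0 means no net growth. Active: below 10.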 A number with no mark means an inactive call. Activity calls are given as the source filed them.

What all share (assay): NCI-60 one-dose screen, 48 h (100 = growth as untreated, 0 = no growth, -100 = all killed)
The subject of one experiment is HCT-15 colon. Particulars: 10 µM unless noted.
The next experiment relates to HT29 colon. The settings on record: 10 µM unless noted.
The next experiment deals with SNB-19 CNS. The settings on record: 10 µM unless noted.
A further experiment has as its system U251 CNS. The settings on record: 10 µM unless noted.
In the next experiment the test system is PC-3 prostate. The settings on record: 10 µM unless noted.
The next experiment deals with SK-MEL-5 melanoma. Particulars: 10 µM unless noted.
A further experiment deals with UACC-62 melanoma. The settings on record: 10 µM unless noted.
Another experiment relates to LOX IMVI melanoma. Particulars: 10 µM.
Another experiment deals with SK-MEL-28 melanoma. Particulars: 10 µM unless noted.
The next experiment has as its system SK-MEL-2 melanoma. The settings on record: 10 µM unless noted.
For the next experiment, the system named is EKVX NSCLC. Particulars: 10 µM unless noted.
In a further experiment the test system is SN12C renal. Particulars: 10 µM unless noted.
A further experiment has as its system UO-31 renal. Particulars: 10 µM unless noted.
A further experiment has as its system TK-10 renal. The settings on record: 10 µM unless noted.
For another experiment, the system named is ACHN renal. Particulars: 10 µM unless noted.
A further experiment deals with CAKI-1 renal. The settings on record: 10 µM unless noted.
Another experiment deals with A498 renal. Particulars: 10 µM unless noted.
A further experiment deals with CCRF-CEM leukemia. The settings on record: 10 µM unless noted.
Another experiment concerns MOLT-4 leukemia. The settings on record: 10 µM unless noted.

`COc1c(F)ccc(C(=O)Nc2ccc3nc(NC(=O)C4CCCN(S(=O)(=O)c5cccc(C(F)(F)F)c5)C4)sc3c2)c1F` (stereo not drawn): the growth is 69.1% in the experiment on HCT-15 colon; 83.2% in the experiment on HT29 colon; 72.6% in the experiment with SNB-19 CNS; 69.8% with U251 CNS; 50.3% with PC-3 prostate; 89.3% in the experiment with SK-MEL-5 melanoma. Moreover, the growth with UACC-62 melanoma was 83.3%; in the experiment with LOX IMVI melanoma, 86.5%; with SK-MEL-28 melanoma it was 98.2%; in the experiment with SK-MEL-2 melanoma, 83.8%; with EKVX NSCLC, 94.5%; in the experiment on SN12C renal, 78.8%. The growth in the experiment with UO-31 renal was 74.8%; with TK-10 renal, 102%; with ACHN renal, 83.6%; in the experiment on CAKI-1 renal it was 83.1%; with A498 renal, 101%; with CCRF-CEM leukemia, 88.7%. For the same molecule, the growth in the experiment on MOLT-4 leukemia is 44.9%.
As to `C=C1CC[C@@H]2[C@]3(C)COC(c4cn[nH]c4-c4cccc(Cl)c4)O[C@@H]3CC[C@@]2(C)[C@@H]1C/C=C1/C(=O)OCC1O` (stereo partly drawn), the growth in the experiment with HCT-15 colon is -59.2% (active); in the experiment with HT29 colon it was 0.309% (active); in the experiment with SNB-19 CNS it was 5.54% (active); in the experiment with U251 CNS it was -85.8% (active); in the experiment with PC-3 prostate, -0.106% (active); in the experiment on SK-MEL-5 melanoma, -79.6% (active). Moreover, the growth in the experiment with UACC-62 melanoma was -86.9% (active); in the experiment on LOX IMVI melanoma, -100% (active); with SK-MEL-28 melanoma, -76.6% (active); in the experiment with SK-MEL-2 melanoma, -23.7% (active); in the experiment on EKVX NSCLC it was 8.03% (active); in the experiment with SN12C renal it was -69.6% (active). The growth in the experiment with UO-31 renal is -94.4% (active); in the experiment on TK-10 renal, 3.28% (active); in the experiment on ACHN renal, -87.4% (active); in the experiment on CAKI-1 renal, 32.6%; with A498 renal it was 151%; with CCRF-CEM leukemia, -14.9% (active). The growth in the experiment with MOLT-4 leukemia was 12.7%.
As for `COc1c(F)ccc(C(=O)Nc2ccc3nc(NC(=O)C4CCCN(S(=O)(=O)c5ccc(C(F)(F)F)cc5)C4)sc3c2)c1F` (stereo not drawn), the growth with HCT-15 colon was 85.7%; in the experiment with HT29 colon, 79.1%; in the experiment with SNB-19 CNS it was 83.8%; in the experiment with U251 CNS, 76%; in the experiment on PC-3 prostate, 57.7%; in the experiment with SK-MEL-5 melanoma, 84.9%. The growth in the experiment on UACC-62 melanoma is 65.8%; in the experiment on LOX IMVI melanoma, 83.3%; in the experiment with SK-MEL-28 melanoma, 92.3%; in the experiment on SK-MEL-2 melanoma it was 84.7%; in the experiment with EKVX NSCLC, 103%; in the experiment with SN12C renal it was 82.4%. Further, the growth in the experiment on UO-31 renal was 55.3%; in the experiment with TK-10 renal, 99.9%; with ACHN renal, 72.3%; with CAKI-1 renal, 61.2%; in the experiment with A498 renal, 96.7%; with CCRF-CEM leukemia, 89.5%. The growth in the experiment with MOLT-4 leukemia was 47.2%.
As for `CN(C)CCCNC(=O)c1cc(NC(=O)c2cc(NC(=O)c3ccc(C#Cc4ccccc4)cc3)cn2C)cn1C`, the growth in the experiment on HCT-15 colon is -20.6% (active); in the experiment on HT29 colon, -68.4% (active); with SNB-19 CNS, 24.7%; in the experiment on U251 CNS it was -91.6% (active); in the experiment on PC-3 prostate, -30.8% (active); in the experiment on SK-MEL-5 melanoma, -93.7% (active). The growth with UACC-62 melanoma is -33.1% (active); in the experiment with LOX IMVI melanoma it was -100% (active); in the experiment on SK-MEL-28 melanoma, 47.1%; in the experiment with SK-MEL-2 melanoma it was -88.8% (active); with EKVX NSCLC, 27%; with SN12C renal it was -18.5% (active). In addition, the growth in the experiment with UO-31 renal is 36.1%; in the experiment on TK-10 renal, 42.9%; in the experiment on ACHN renal, 19.2%; with CAKI-1 renal, 18.6%; in the experiment on A498 renal it was 83.5%; with CCRF-CEM leukemia, -24.3% (active). Further, the growth in the experiment on MOLT-4 leukemia is -29.5% (active).
With `Cn1cc(-c2cc(N)n3nc(-c4c[nH]c5ccccc45)cc3n2)c2cc(Br)cnc21`, the growth is -58.5% (active) with HCT-15 colon; -80.7% (active) with HT29 colon; -39.6% (active) in the experiment on SNB-19 CNS; -79.7% (active) in the experiment on U251 CNS; -43.3% (active) in the experiment on PC-3 prostate; -94.2% (active) in the experiment on SK-MEL-5 melanoma. The growth with UACC-62 melanoma is -95% (active); in the experiment with LOX IMVI melanoma, -94.1% (active); in the experiment on SK-MEL-28 melanoma, -96.2% (active); in the experiment on SK-MEL-2 melanoma, -72.6% (active); in the experiment on EKVX NSCLC, -60.4% (active); with SN12C renal, -81.5% (active). Also, the growth was -42.1% (active) with UO-31 renal; -58.2% (active) with TK-10 renal; -74.6% (active) in the experiment on ACHN renal; -36% (active) with CAKI-1 renal; -28.6% (active) in the experiment with A498 renal; -36.2% (active) with CCRF-CEM leukemia. Moreover, the growth in the experiment on MOLT-4 leukemia was -52% (active).
In the case of `CC(C)c1sc(NC(=O)c2cc(NC(=O)c3cc(NC(=O)c4cscn4)cn3C)cn2C)nc1C(=O)NCCCN(C)C`, the growth with HCT-15 colon is 98.6%; with HT29 colon it was 2.45% (active); with SNB-19 CNS it was -9.66% (active); in the experiment on U251 CNS, -38.4% (active); in the experiment with PC-3 prostate, -26.3% (active); with SK-MEL-5 melanoma it was -3.44% (active). In addition, the growth was -73.5% (active) with UACC-62 melanoma; -94% (active) in the experiment with LOX IMVI melanoma; -16.3% (active) in the experiment on SK-MEL-28 melanoma; -79.4% (active) in the experiment with SK-MEL-2 melanoma; 27% with EKVX NSCLC; 19.1% in the experiment with SN12C renal. The growth with UO-31 renal is 85%; in the experiment on TK-10 renal it was 85.3%; in the experiment with ACHN renal it was 98.7%; in the experiment on CAKI-1 renal it was 91%; in the experiment on A498 renal, 113%; with CCRF-CEM leukemia, 1.16% (active). The growth in the experiment on MOLT-4 leukemia was 5.49% (active).
With `Brc1ccc(N/N=C/c2c[nH]c3ccc(Br)cc23)nc1`, the growth in the experiment on HCT-15 colon was -61.8% (active); with HT29 colon, -80.1% (active); in the experiment with SNB-19 CNS it was 4.49% (active); with U251 CNS, -63.5% (active); in the experiment with PC-3 prostate it was -29.6% (active); with SK-MEL-5 melanoma it was -87% (active). Also, the growth with UACC-62 melanoma was -57% (active); in the experiment with LOX IMVI melanoma, -100% (active); with SK-MEL-28 melanoma, -50.7% (active); with SK-MEL-2 melanoma, -57% (active); in the experiment on EKVX NSCLC, -11.8% (active); in the experiment on SN12C renal it was -22.6% (active). The growth was -18.7% (active) in the experiment on UO-31 renal; -16.8% (active) with TK-10 renal; -22.8% (active) in the experiment with ACHN renal; -24.4% (active) in the experiment with CAKI-1 renal; -21.3% (active) in the experiment with A498 renal; -37.7% (active) in the experiment with CCRF-CEM leukemia. For the same molecule, the growth in the experiment with MOLT-4 leukemia is -35% (active).
